Screening results: PubChem, several laboratories
ARNT TACC3 PPI: disruptors of ARNT/TACC3 protein interaction, primary screen, biochemical, AlphaScreen, single concentration | AlphaScreen His-ARNT PAS-B/GST-TACC3 binding, luminescence; TACC3 fragment carries E629A point mutation | AID 623870, 2012 | inhibition, % at 9.99 µM | Transforming acidic coiled-coil-containing protein 3 (Homo sapiens), Q9Y6A5 | 0.66% of 390,000 active;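 active = mean inhibition of replicates at least 50% and at least half of replicates each reaching 50%; inconclusive = half or more replicates reach 50% but mean below 50%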;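 also: 0% = complete ARNT plus TACC3 wells and 100% = ARNT alone without TACC3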
PglD DTNB: C. jejuni PglD acetyltransferase inhibitors, primary screen, biochemical, DTNB colorimetric, single point | inhibition, % at 12.5 µM | purified PglD enzyme, DTNB colorimetric CoA detection | AID 602405, 2012 | 0.098% of 360,000 active | UDP-N-acetylbacillosamine N-acetyltransferase PglD (Campylobacter jejuni); in the data active = inhibition above about 16%, passing the limit was not always enough; inconclusive = no clear call, values can overlap the other calls
ERp5 block: inhibitors of ERp5-driven insulin aggregation, primary screen, biochemical, turbidity, absorbance 650 nm, single point | 90 min | inhibition, % at 9.99 µM | 0.05% of 350,000 active | AID 651711, 2012;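 active = mean replicate inhibition above about 25%, with every replicate also reaching it, limit read from the data, passing the limit was not always enough; inconclusive = only one of those two criteria met; inactive = neither criterion met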
ALR H2O2 inh: inhibitors of human ALR sulfhydryl oxidase, primary screen, biochemical, H2O2 detection, HRP-luminol luminescence, single point; AID 485317, 2010; 3.8% of 290,000 active; purified ALR, DTT oxidation; FAD-linked sulfhydryl oxidase ALR (Homo sapiens), P55789; inhibition, % (no concentration beside the values);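 active = mean replicate inhibition above about 79%, with every replicate also reaching it, limit read from the data; inconclusive = only one of the two criteria met; inactive = mean below limit and not every replicate reaching it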
Target sequence (P55789 whole entry, looked up): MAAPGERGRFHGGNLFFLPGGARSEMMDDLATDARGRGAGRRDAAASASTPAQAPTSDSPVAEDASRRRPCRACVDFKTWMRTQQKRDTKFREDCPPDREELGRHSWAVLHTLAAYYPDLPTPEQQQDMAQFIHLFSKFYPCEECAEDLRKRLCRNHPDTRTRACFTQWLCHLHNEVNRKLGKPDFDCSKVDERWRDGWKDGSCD
CendR NRP1 mod: modulators of CendR peptide binding to NRP-1, primary screen, biochemical, fluorescence polarization, uHTS | Neuropilin-1 (Homo sapiens), O14786 | FAM-RPARPAR peptide binding to NRP-1 | inhibition, % at 25 µM | 0.85% of 360,000 active;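 active = inhibition or corrected inhibition above about 18%, plus a signal ratio from 0.5 to 1.5, limit read from the data, passing the limit was not always enough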
PDI inh: inhibitors of human PDI, primary screen, biochemical, turbidity, single point, plate reader. inhibition, % at 10 µM. PDI insulin aggregation turbidity, A650, 90 min. 0.052% of 350,000 active. AID 588391, 2011;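 active = mean inhibition across replicates of 30% or more, whatever share of single replicates reach that level; inconclusive = mean inhibition below 30% while every single replicate reaches 30%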
An asterisk follows results filed as active; ? = inconclusive; . = no result shown. The entries come from a sample that favours hits as a whole.

SMILES	ARNT TACC3 PPI	PglD DTNB	ERp5 block	ALR H2O2 inh	CendR NRP1 mod	PDI inh
O=C(COC(=O)c1cccs1)Nc1nc(-c2ccccc2)cs1	10	-3	-1	88*	-1	-10
CN(C)CCCOC(=O)c1cc2ccccc2o1	0	-1	.	-14	24*	-10
CCOc1ccc(-c2nc(CSCC(=O)NC3CC3)c(C)o2)cc1	-9	-1	.	99*	-3	15
O=C(Nc1ccc(F)cc1F)c1ccccc1-c1ccccc1	-1	.	.	2	31*	-2
CC1=NN(c2cccc(C(=O)O)c2)C(=O)/C1=C\C=C\c1ccco1	1	-10	.	83*	-28	-4
CCOc1cccc(/C=N/NC(=O)c2ccc3c(c2)OCCO3)c1O	41	2	5	90*	15	-1
O=C(CC1C(=O)NCCN1C(=O)Nc1ccccc1)Nc1cccc(C(F)(F)F)c1 (centres undefined)	21	5	.	-12	44*	-1
CN(C)CCCN1c2ccccc2CCc2ccc(Cl)cc21	-4	-2	2	67	-10	-5
Cc1oc2cc3oc(=O)c(CC(=O)O)c(C)c3cc2c1-c1ccccc1	-2	1	1	-15	24	-2
CCOC(=O)C(=NC(C)(C)C)NNc1cc(Cl)ccc1Cl	5	.	.	99*	7	-2
O=C(C1CCCC1)N1C[C@H]2[C@@H](c3ccccc31)[C@@H](CO)N2C(=O)Cc1ccccn1	44	12	0	.	.	.
Cc1ccc(-n2c(=S)[nH]c3c(oc4ccccc43)c2=O)cc1	-13	1	.	52	-4	-4
CC(C)NC(=O)N1[C@@H](C#N)[C@H](c2ccc(C#CC3CCCCC3)cc2)[C@@H]1CO	-2	1	6	.	.	.
CC(C)NC(=O)N1CC2(C1)[C@H](c1ccccc1)[C@H](CO)N2CCC(F)(F)F	.	.	2	.	.	.
C[C@H](CO)N1C[C@H](C)[C@@H](CN(C)CC2CC2)Oc2ccc(NC(=O)Cc3ccccc3)cc2C1=O	.	.	-5	.	.	.
COc1ccc(-c2nnc(NC(=O)c3ccc(S(=O)(=O)N(C)CC4CCCO4)cc3)o2)c(OC)c1 (centres undefined)	45*	-1	-1	59	-10	-6
O=C(O)c1ccc(N/N=C/c2c[nH]c3ccccc23)cc1	0	1	0	98*	2	3
O=C(O)c1cccc(COc2ccc3c(c2)CCC3)c1	-10	-3	-5	91*	1	1
O=C(NCCCO)c1ccc(CSc2nc3ccccc3c(=O)[nH]2)cc1	-7	-2	-5	100*	-18	0
COCC(=O)N(C)C[C@H]1Oc2cc(-c3ccccc3F)ccc2S(=O)(=O)N([C@@H](C)CO)C[C@H]1C	-4	-1	-1	.	.	.
CN1/C(=C\C(=O)COC(=O)c2ccc(O)c(O)c2)C(C)(C)c2ccccc21	.	.	-3	99*	.	.
CCOC(=O)/C=C/S(=O)(=O)c1ccc(NC(C)=O)cc1	-8	-3	.	98*	9	-3
Cc1cc(N)c(NC2=CC(=O)CC(C)(C)C2)cc1C	3	-1	.	98*	-9	-5
FC(F)(F)C1CC(c2cccs2)Nc2ncnn21 (centres undefined)	4	-3	.	-5	30*	-3
CCOc1ccc(NC2=C(OC)C(=O)c3ccccc3C2=O)cc1	39	.	.	-2	12	-1
SMILES	ARNT TACC3 PPI	PglD DTNB	ERp5 block	ALR H2O2 inh	CendR NRP1 mod	PDI inh
COCC#Cc1ccc([C@@H]2[C@@H](C#N)N(C(=O)NC3CCCC3)[C@@H]2CO)cc1	12	0	5	.	.	.
CC1=CC(c2ccccc2)n2nc(NS(=O)(=O)c3ccc(C)cc3)nc2N1 (centres undefined)	-3	2	.	5	-7	11
CC(C)c1ccc(NC2CCCN(C(=O)c3cccc4nccnc34)C2)cc1 (centres undefined)	-1	1	-9	66	4	-5
C=CCNC(=S)Nc1ccc(N(C)C)cc1	12	.	-4	99*	-1	0
CN(C)C(=O)[C@H]1[C@H](CO)[C@H]2Cn3c(ccc(-c4ccccc4F)c3=O)[C@@H]1N2C(=O)c1cccnc1	-6	1	1	.	.	.
CC(=O)Nc1cccc(NC(C)=O)n1	-1	-2	.	-10	2	6
Cc1c(N2C(=O)/C(=C\C3CC=CCC3)SC2=S)c(=O)n(-c2ccccc2)n1C (centres undefined)	-3	1	4	.	-15	4
CCCCCC(C)NC(=S)NC(=O)c1cc(S(=O)(=O)N2CCOCC2)ccc1C (centres undefined)	-4	.	.	16	26*	5
C/C=C(/C)C(=O)O[C@@H]1c2cc(OC)c(OC)c(OC)c2-c2c(cc3c(c2OC)OCO3)C[C@H](C)[C@]1(C)O	2	1	-3	-8	28*	-3
OC1C=CSc2nc3ccccc3n21 (centres undefined)	-2	-2	.	86*	3	-4
Oc1ccccc1-c1nc(/C=C/c2ccccc2)nn1-c1ccccc1	-3	.	4	.	-3	23
Cc1cc(C(=O)Nc2ccc3c(c2)C(=O)N(C)[C@H]2CC[C@@H](CC(=O)N[C@H](C)c4ccccc4)O[C@@H]2CO3)no1	-10	0	-7	.	.	.
CCN(CC)S(=O)(=O)c1cccc(-c2csc(C)n2)c1	13	.	-2	97*	5	1
COc1ccc2c3c([nH]c2c1)[C@@H](CO)N(S(C)(=O)=O)CC31CCN(C(=O)Cc2cccnc2)CC1	.	.	-2	.	.	.
COc1ccnc(Oc2ccccc2)c1C#N	-2	8	-2	-3	6	-5
CN(C)CC(=O)N[C@@H]1CC[C@H](CC(=O)O)O[C@@H]1CO	.	.	-8	.	.	.
Cc1ccc(/C=C2\SC(=S)N(/N=C/c3cc([N+](=O)[O-])ccc3O)C2=O)o1	44	.	.	98*	-102	3
COC(=O)c1c(NC(=O)CN2CCC3(O)CCCCC3C2c2cc(OC)ccc2OC)sc(C)c1C (centres undefined)	0	.	.	-5	27*	-2
C=CCn1c(C(C)NC(=O)c2ccccc2)n[nH]c1=S (centres undefined)	-29	0	.	44	9	4
